# Test results: paper PMC4336329 (PLoS ONE, 2015)
# Screen size: about 310,000 compounds; about 14,000 (4.5%) showed an effect of 50% or more. The effect is printed as a negative number. This is one part of a sample in which strong results are shown more often than they occur.
# Target: human ether-à-go-go-related gene (hERG) potassium channel (human, UniProt Q12809)
# Assay: primary screen, population patch clamp on CHO cells stably expressing hERG; higher = less effect of the substance
# 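Note: peak tail current of the secondary pulse compared with the same well before compound.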
# Chain of human ether-à-go-go-related gene (hERG) potassium channel (Q12809 whole entry, looked up): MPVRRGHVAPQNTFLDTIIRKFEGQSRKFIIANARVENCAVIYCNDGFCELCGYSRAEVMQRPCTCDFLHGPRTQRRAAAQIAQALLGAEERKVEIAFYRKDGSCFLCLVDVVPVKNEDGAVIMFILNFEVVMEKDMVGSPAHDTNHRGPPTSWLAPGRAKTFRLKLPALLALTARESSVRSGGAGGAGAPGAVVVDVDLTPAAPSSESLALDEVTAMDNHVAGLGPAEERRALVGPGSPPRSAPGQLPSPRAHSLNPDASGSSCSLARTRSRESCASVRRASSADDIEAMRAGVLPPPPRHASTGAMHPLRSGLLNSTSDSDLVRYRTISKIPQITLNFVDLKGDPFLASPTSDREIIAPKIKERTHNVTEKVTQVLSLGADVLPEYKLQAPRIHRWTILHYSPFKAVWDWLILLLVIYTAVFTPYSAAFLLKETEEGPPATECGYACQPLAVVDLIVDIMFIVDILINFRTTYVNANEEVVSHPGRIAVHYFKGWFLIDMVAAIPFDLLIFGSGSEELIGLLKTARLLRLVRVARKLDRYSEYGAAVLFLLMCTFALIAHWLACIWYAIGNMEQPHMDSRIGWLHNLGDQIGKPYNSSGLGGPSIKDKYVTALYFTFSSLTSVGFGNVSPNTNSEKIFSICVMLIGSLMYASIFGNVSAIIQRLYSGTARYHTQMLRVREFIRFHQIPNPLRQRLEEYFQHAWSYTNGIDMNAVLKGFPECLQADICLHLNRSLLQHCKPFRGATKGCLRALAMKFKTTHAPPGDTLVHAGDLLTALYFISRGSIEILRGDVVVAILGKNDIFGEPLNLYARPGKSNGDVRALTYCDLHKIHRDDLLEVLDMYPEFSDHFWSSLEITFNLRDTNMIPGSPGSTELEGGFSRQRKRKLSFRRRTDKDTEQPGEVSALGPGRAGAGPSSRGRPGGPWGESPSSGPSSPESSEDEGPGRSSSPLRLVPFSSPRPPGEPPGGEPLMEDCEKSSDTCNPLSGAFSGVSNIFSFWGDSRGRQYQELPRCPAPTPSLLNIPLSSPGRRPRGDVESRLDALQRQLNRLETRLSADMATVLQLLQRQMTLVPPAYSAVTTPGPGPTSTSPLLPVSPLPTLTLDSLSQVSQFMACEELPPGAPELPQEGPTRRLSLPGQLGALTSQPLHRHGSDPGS
row,SMILES,"hERG current change (%, negative = inhibition) at 10uM"
1,COc1ccccc1/C=C/C(=O)Nc1nc(N)n(-c2ccccc2)n1,-33.8%
2,CN(C)CCC(Oc1ccccc1OCc1ccccc1)c1ccccc1.O=C(O)C(=O)O (centres unmarked),-68.6%
3,CCc1cc(C(=O)OC)c(NC(=O)CSc2nccn2C)s1,-56.9%
4,CN(Cc1ccccc1)C(=O)CCC1CCN(S(=O)(=O)N(C)C)CC1,-18.4%
5,Cc1ccc(S(=O)(=O)NCC(c2ccccc2)N2CCCCC2)cc1 (centres unmarked),1.79%
6,Cc1cc(C)cc(C(=O)OCC(=O)Nc2ncccn2)c1,-0.75%
7,CCCc1nc(SCC(=O)Nc2cc(C)on2)c2c(=O)n(C)c(=O)n(C)c2n1,-2.26%
8,COc1cc2c(cc1OC)C1(CCCC1)CNC2c1ccc([N+](=O)[O-])cc1.Cl (centres unmarked),-50%
9,C=CCc1ccc(OCC(O)CN2CCCCC2C)c(OC)c1.Cl (centres unmarked),-55.1%
10,COc1cc2cc(C(=O)N3CCN(Cc4ccc5c(c4)OCO5)CC3)c(=O)oc2cc1OC,-0.572%
11,COc1ccc(Cn2nnnc2C(c2ccc(F)cc2)N2CCN(C3CCCC3)CC2)cc1 (centres unmarked),-52.6%
12,CC(=O)N1CCN(c2ccc(NC(=O)c3cccc(C)c3)cc2)CC1,18.5%
13,O=C(O)/C(=C\c1ccc(-c2ccccc2[N+](=O)[O-])o1)c1ccccc1,23.6%
14,COC(=O)C1=C(C)N=C2SC(C)C(=O)N2C1c1cccs1 (centres unmarked),7.16%
15,Cc1c(C(=O)NC(C)c2ccc(-n3ccnc3)cc2)cccc1[N+](=O)[O-] (centres unmarked),-74.1%
16,COc1cccc2c3c(c(C)nc12)CCN3c1ccccc1,-54.6%
17,COc1cc(OC)cc(C(=O)NCC2CCCN(C(=O)c3oc(C)cc3C)C2)c1 (centres unmarked),-18.5%
18,COc1ccc(N2CCN(C(=O)CCNC(=O)Cn3ccc4ccccc4c3=O)CC2)cc1,-8.61%
19,C#CCOCCOCCOCCNc1nc(N2CCN(C(=O)CCCCCCCCCCNC(=O)Cn3cc(CCCCCN)nn3)CC2)nc(N2CCN(C(=O)CCCCCCCCCCNC(=O)[C@@H](CCC(=O)O)n3cc(CCCCCN)nn3)CC2)n1,-5.58%

row,SMILES,"hERG current change (%, negative = inhibition) at 10uM"
1,Cc1cc(NC(=O)c2c(-c3ccccc3Cl)noc2C)no1,5.88%
2,O=C(N/N=C\c1ccc2c(c1)OCO2)c1ccc(Cn2cc(Br)c([N+](=O)[O-])n2)o1,-8.65%
3,Cc1nc2c(-c3ccccc3)cnn2c(N2CCOCC2)c1C,11.8%
4,COCCNC(=O)CCC1CCN(Cc2cccc(Oc3ccccc3)c2)CC1,-55.3%
5,Nc1cc(=O)nc(SCC(=O)Nc2cccc3ccccc23)n1CCc1ccccc1,-7.07%
6,CCCc1ccc(-c2cc(C(=O)NC3=NCCS3)c3ccccc3n2)cc1,-2.06%
7,COc1ccccc1CNS(=O)(=O)c1ccc(Cl)s1,-6.4%
8,CCOC(=O)N1CCC(N2CCN(S(=O)(=O)c3ccc(C)cc3)CC2)CC1.O=C(O)C(=O)O,-19.1%
9,CC(=O)c1ccc(OCC(O)COc2ccc(C(C)=O)cc2)cc1,-11.3%
10,CCc1nn(CCCC(=O)NCc2ccc(OC(C)C)cc2)c(=O)c2cc3occc3n12,-54.4%
11,CCCCCCc1ccc(N2C[C@H](CCCCC)[C@@H](CC(=O)NCc3ccc(OC)cc3)C2=O)cc1,-16.6%
12,Cn1c(=O)c2c(nc(CN3CCN(C(=O)c4ccco4)CC3)n2CCCO)n(C)c1=O,-27.6%
13,Cc1cccc(NC(=O)CNC(=O)c2ccc(-n3cncn3)c([N+](=O)[O-])c2)c1C,-9.18%
14,Cc1ccc(C=Nc2ccc(N(C)C)cc2)o1,-0.267%
15,CCCc1cc(=O)oc2c(C)c(OCC(=O)NCCCn3ccnc3)ccc12,-75.3%
16,CC1Sc2ccc(S(=O)(=O)N3CCC(C(=O)N(C)Cc4ccco4)CC3)cc2NC1=O (centres unmarked),-24.7%
17,COc1ccccc1CNC(=O)c1ccccc1C(=O)NC(CC(C)C)C(=O)NCc1ccccc1OC (centres unmarked),10.6%
18,CN(C)C(=O)c1ccccc1Sc1cc(Cl)ccc1Cl,-14.5%
19,COc1ccc(CN2C3CCC2CC(NC(=O)c2cc(OC)c(OC)c(OC)c2)C3)cc1 (centres unmarked),-31.6%

row,SMILES,"hERG current change (%, negative = inhibition) at 10uM"
1,COc1cccc(CCN2CCC(CNS(=O)(=O)c3cc(-c4cc(C)no4)ccc3C)CC2)c1,-77.2%
2,O=C(Nc1ccc(Cl)cc1Cl)C1CCC(=O)N1Cc1ccccc1Cl (centres unmarked),-2.67%
3,COc1cccc(N2CCN(C(=O)c3ccc(CS(=O)c4ccccc4Cl)o3)CC2)c1 (centres unmarked),-30.8%
4,Cc1ccc(-c2csc(=S)n2CC(=O)OCC(=O)NC(C)C(C)C)cc1 (centres unmarked),3.12%
5,O=C1NC(=O)C(CCc2ccncc2)(CCc2ccncc2)C(=O)N1Cc1ccc(F)cc1,-76.6%
6,COc1cc(C(=O)N2CCN(c3ncnc4sc(C)c(C)c34)CC2)cc(OC)c1OC,-47.2%
7,COc1ccc(C(=O)COC(=O)c2ccn(C)n2)cc1,-14.5%
8,COc1ccc(C2=Nn3c(nnc3-c3ccncc3)SC2)cc1,-41.1%
9,CCCCCCCN1C(Nc2ccccc2)=NC[C@@H]1CC(C)C,-73.7%
10,O=C(CN1CCCCC1)Nc1ccc(S(=O)(=O)N2CCCCCC2)cc1,-35.5%
11,Cc1cccc2cc(C(c3nnnn3Cc3ccccc3)N3CCN(c4ccccc4)CC3)c(=O)[nH]c12 (centres unmarked),-29.1%
12,CC(C)(C)c1ccccc1OCC(=O)NCCC(=O)O,-7.3%
13,Cc1ccc(OCCC(=O)Nc2ccc(S(=O)(=O)Nc3cc(C)nc(C)n3)cc2)cc1,1.18%
14,O=[N+]([O-])c1ccc(NCc2ccccc2)c2nonc12,19.7%
15,Cc1cccn2c(=O)c(/C=C(\C#N)S(=O)(=O)c3ccccc3)c(N3CCCCC3)nc12,9.28%
16,COc1ccc(C2NC(=O)CCC2[N+](=O)[O-])cc1OC (centres unmarked),10.1%
17,CCCN1CCC(=O)N(CCSc2ccccc2)CC1,-15.1%
18,O=C(O)c1ccccc1C(=O)NCC(O)COc1ccc(Cl)cc1 (centres unmarked),2.34%
